Sampled rows, rich in hits. Any-hit rate of the full collection: about 1.3%.
KAT2A inh – qHTS Assay for Inhibitors of GCN5L2; Histone acetyltransferase KAT2A (Homo sapiens), Q92830; GCN5L2 HAT assay, ThioGlo1 CoA-SH fluorescence; Potency, µM (top dose mostly 58.9 µM), without a hit: top-dose activity change, negative = inhibition, actives largely listed as inhibitors; actives 0.21% (n = 390,000); also: potency is read from the fitted curve at half-maximal effect
Target sequence (Q92830 whole entry, looked up): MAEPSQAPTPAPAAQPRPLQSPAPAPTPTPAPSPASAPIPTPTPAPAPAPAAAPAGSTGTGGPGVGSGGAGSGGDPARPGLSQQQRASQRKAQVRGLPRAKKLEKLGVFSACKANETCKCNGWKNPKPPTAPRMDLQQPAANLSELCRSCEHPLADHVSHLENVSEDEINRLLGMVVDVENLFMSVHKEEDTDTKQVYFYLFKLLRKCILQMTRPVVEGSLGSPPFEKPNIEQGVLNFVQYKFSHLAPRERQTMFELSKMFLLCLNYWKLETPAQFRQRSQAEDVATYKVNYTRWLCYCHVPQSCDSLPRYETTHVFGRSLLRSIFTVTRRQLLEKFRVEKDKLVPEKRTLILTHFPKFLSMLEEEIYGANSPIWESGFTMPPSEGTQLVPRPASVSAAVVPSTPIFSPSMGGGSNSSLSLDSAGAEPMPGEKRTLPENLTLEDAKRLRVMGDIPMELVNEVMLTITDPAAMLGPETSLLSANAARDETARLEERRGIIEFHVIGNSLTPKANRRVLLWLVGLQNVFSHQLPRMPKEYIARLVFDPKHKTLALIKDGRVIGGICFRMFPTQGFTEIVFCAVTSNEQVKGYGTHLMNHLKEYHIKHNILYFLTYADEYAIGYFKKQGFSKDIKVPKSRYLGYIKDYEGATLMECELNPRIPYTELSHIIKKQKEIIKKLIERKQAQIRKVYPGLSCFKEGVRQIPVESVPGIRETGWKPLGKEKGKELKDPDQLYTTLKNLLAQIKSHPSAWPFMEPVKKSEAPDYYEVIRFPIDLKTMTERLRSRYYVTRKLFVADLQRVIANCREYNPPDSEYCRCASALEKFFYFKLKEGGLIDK
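Enzyme at 20nM final was mixed with library compounds for 15 min at room temperature. Peptide H3(1-25) at 75uM, acetyl-CoA at 70uM and ThioGlo1 at 50uM were then added. Plates were read immediately and after 20 min (Ex340nm/Em540nm).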
Giardia killer – Small Molecules that selectively kill Giardia lamblia: qHTS; AID 540267, 2011; Giardia lamblia trophozoite viability; actives 0.15% (n = 340,000); activity change, % at 7.66 µM, hits read low; in the data active = activity change below about -80%; inconclusive = between about -30% and that limit;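 also: parasites exposed to compound for two days anaerobically before the ATP read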
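Luminescence from cellular ATP indicates surviving trophozoites (100 cells/well) following 48 hrs anaerobic compound treatment at 37 deg C; signal develops 15-30 min at room temperature.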
rTrxR1 inhibitor – qHTS Assay for Inhibitors of Mammalian Selenoprotein Thioredoxin Reductase 1 (TrxR1): qHTS; AID 588453, 2011; Thioredoxin reductase 1, cytoplasmic (Rattus norvegicus), O89049; recombinant rTrxR1, NADPH fluorescence consumption, selenite substrate; Potency, µM (top dose mostly 114 µM), inactives show top-dose activity change, negative = inhibition, most hits filed as inhibitors; actives 1% (n = 390,000); also: potency is read from the fitted curve at half-maximal effect; nearly all actives have a fitted effect of over 65% in size
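Rat TrxR1 (90 nM in the dispensed reagent) was pre-reduced with 400 uM NADPH for 5 min at room temperature, then incubated with compound for 15 min. After 400 uM selenite was added, NADPH fluorescence (Ex 340/Em 450 nm) was followed for 8 min.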
Pin1 inh – qHTS Assay to Find Inhibitors of Pin1 | actives 0.009% (n = 390,000) | Potency, µM (top dose mostly 115 µM), for the others: at the top dose activity, negative = inhibition, most hits filed as inhibitors | Peptidyl-prolyl cis-trans isomerase NIMA-interacting 1 (Homo sapiens), Q13526 | AID 504891, 2011 | Pin1 FP peptide displacement, HiFluor488, 10 min; active = well fitted inhibition curve with a large enough effect in the polarisation, with a control signal flat, not every such curve was filed as active; inconclusive = small, poorly fitted or top-dose-only effect, or effect the other way, or a change in a side signal; inactive = no such curve, though single readings can be large or run the other way; the % refers to the polarisation; also: potency is read from the fitted curve at half-maximal effect
TrxR1 substrate – qHTS Assay for Substrates of Mammalian Selenoprotein Thioredoxin Reductase 1 (TrxR1): qHTS | Potency, µM (titrated, usually from 114 µM), for the others: at the highest dose activity change, negative = substrate turnover | AID 588456, 2011 | actives 0.01% (n = 390,000) | purified TrxR1 substrate turnover, NADPH consumption readout | Thioredoxin reductase 1, cytoplasmic (Rattus norvegicus), O89049; also: potency is read from the fitted curve at half-maximal effect; nearly all actives have a fitted effect of over 50% in size
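Rat TrxR1, dispensed at 90 nM, was prereduced with 400 uM NADPH (final) for 5 min at ~22 deg C, then incubated with compound 15 min before 400 uM selenite. A first-read NADPH fluorescence drop versus no-compound background flagged substrates.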
GALK inhibitor – qHTS Assay for Inhibitors of Human Galactokinase (GALK) | Purified GALK, Kinase-Glo residual ATP luminescence | actives 0.007% (n = 270,000) | P51570 | Potency, µM (top dose mostly 57.5 µM), without a hit: top-dose activity change, negative = inhibition, actives largely listed as inhibitors; also: potency is read from the fitted curve at half-maximal effect
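Human GALK (5 nM) with 35 uM ATP and 100 uM galactose in 20 mM HEPES pH 8.0, 5 mM MgCl2, 60 mM NaCl, 1 mM DTT, 0.01% BSA. After 1 h at room temperature, leftover ATP was read by Kinase-Glo Plus luminescence.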
* marks the source's active call; other numbers are inactive results; [ ] = another dose, or the depositor's remark. Unless noted, calls follow the shape of the dose curve; as a rule, active = well fitted curve in the direction sought with a large enough effect; inconclusive = small, poorly fitted or top-dose-only effect, or another doubt; inactive = no such curve, though single readings can be large; an effect the other way counts as inactive or inconclusive. % is scaled to controls: 0 for no effect and ±100 for the full control effect.

Screening CO/C1=C\C(C)=C\[C@@H](C)[C@@H](O)[C@@H](C)C/C(C)=C/C=C/[C@H](OC)[C@@H]([C@@H](C)[C@@H](O)[C@H](C)[C@@]2(O)C[C@@H](O)[C@H](C)C(C(C)C)O2)OC1=O (some centres undefined) returned KAT2A inh -17.7%.
`Cc1oc(-c2ccc(Cl)cc2)nc1CS(=O)CC(=O)N1CCC2(CC1)OCCO2` (centres undefined) gave KAT2A inh -17.3%, Giardia killer 20.8, rTrxR1 inhibitor 50.1µM*, Pin1 inh -1.5%, TrxR1 substrate 24.7% and GALK inhibitor 0.2%.
Nc1ccccc1C(=O)O was read as KAT2A inh -12.4%.
`CN1C(=O)N(C)C(=O)C2(Sc3ccccc3C2=O)C1=O` gave KAT2A inh 0.3%, Giardia killer -5.0, rTrxR1 inhibitor 28.2µM*, Pin1 inh 0.8%, TrxR1 substrate 3.1% and GALK inhibitor 1.5%.
`O=c1ccc2cc(O[C@@H]3O[C@@H](CO)[C@H](O)[C@@H](O)[C@@H]3O)c(O)cc2o1` gave KAT2A inh 22.4µM*, Giardia killer -0.8, rTrxR1 inhibitor inconclusive, Pin1 inh -0.3%, TrxR1 substrate inactive and GALK inhibitor -0.2%.
Screening C[C@H](CCC(=O)O)C[C@H](C)C[C@H](C)C(=O)/C=C(\O)[C@H](C)C[C@H](C)C/C=C/[C@@H](C)[C@@H](O)[C@@H](C)[C@@H](O)C[C@@H]1CC[C@@](C)([C@H]2CC[C@@](C)([C@@H](C)O)O2)O1 returned KAT2A inh 2.1%.
Cc1ccccc1N1C(=O)/C(=C/c2ccco2)C(=O)NC1=S was read as KAT2A inh 2.24µM* and GALK inhibitor inconclusive.
`Oc1cc[c]([Hg][Cl])cc1` gave KAT2A inh 0.141µM*.
`Cc1ccc(-n2c(O)c(C=NCc3ccco3)c(=O)[nH]c2=S)cc1C` gave KAT2A inh -10.0%, Giardia killer -8.8, rTrxR1 inhibitor 12.6µM*, Pin1 inh 0.8%, TrxR1 substrate -2.2%[57.1 µM] and GALK inhibitor 4.3%.
For NC(=O)O the results were KAT2A inh -17.1%.
Screening CC(N)[C@H](O)c1ccc(O)c(O)c1 (some centres undefined) returned KAT2A inh -8.8%, rTrxR1 inhibitor 17.8µM*, Pin1 inh inconclusive and TrxR1 substrate 9.5%[57.1 µM].
Cn1c(=O)oc(=O)c2ccccc21 was read as Giardia killer 21.1, rTrxR1 inhibitor 56.2µM*, Pin1 inh -11.0% and TrxR1 substrate 150.0%.
Screening CNCC(N)C(=O)O (centres undefined) returned KAT2A inh 0.0%.
Screening CC(=O)O.CC(=O)O.[Cd] returned KAT2A inh -2.1%.
For N#CC1(c2ccccc2)CCN(C2CC(=O)N(c3ccc4c(c3)OCO4)C2=O)CC1 (centres undefined) the results were KAT2A inh 5.3%, Giardia killer 10.5, rTrxR1 inhibitor 70.8µM*, Pin1 inh 4.0%, TrxR1 substrate 5.0% and GALK inhibitor -1.0%.
O=C1OC(c2cc(I)c(O)c(I)c2)(c2cc(I)c(O)c(I)c2)c2ccccc21 was read as KAT2A inh 8.91µM*.
For CN1C(=O)C(=Cc2ccc(N3CCCCCC3)o2)C(=O)N(C)C1=S the results were KAT2A inh -4.5%, Giardia killer -6.6, rTrxR1 inhibitor 2.9%[57.1 µM], Pin1 inh inconclusive, TrxR1 substrate -8.8% and GALK inhibitor 7.2%.
Cc1nn(C)c(C)c1-c1cccc2c1CCC(N(C)C)C2 (centres undefined) was read as KAT2A inh 24.8%.
For O=C(O)CCC(CP(=O)(O)O)C(=O)O (centres undefined) the results were KAT2A inh 0.0%.
For Cc1ccccc1N1C(=O)NC(=O)/C(=C\c2cc(Br)c(N3CCOCC3)o2)C1=O the results were KAT2A inh 27.6%, Giardia killer 7.9, rTrxR1 inhibitor 22.4µM*, Pin1 inh inconclusive, TrxR1 substrate -28.6% and GALK inhibitor -0.1%.
Screening CCOc1ccc(N2C(=O)NC(=O)/C(=C\c3ccccc3[N+](=O)[O-])C2=O)cc1 returned KAT2A inh -4.7%, Giardia killer -5.8, rTrxR1 inhibitor 8.91µM*, Pin1 inh -0.2%, TrxR1 substrate 1.3% and GALK inhibitor 0.6%.
For COc1ccc(N=Nc2c(O)[nH]c(=S)[nH]c2=O)cc1 the results were KAT2A inh 1.4%, Giardia killer 4.4, rTrxR1 inhibitor 0.1%[57.1 µM], Pin1 inh inconclusive, TrxR1 substrate -1.1%[57.1 µM] and GALK inhibitor 1.7%.
`CC(=O)NC(Cc1ccc(N(CCCl)CCCl)cc1)C(=O)O` (centres undefined) gave KAT2A inh 0.3%, Giardia killer 8.9, rTrxR1 inhibitor 31.6µM*, Pin1 inh -8.3%, TrxR1 substrate 9.3%[57.1 µM] and GALK inhibitor -4.1%.
For O=C(O[C@@H]1Cc2c(O)cc(O)cc2O[C@@H]1c1cc(O)c(O)c(O)c1)c1cc(O)c(O)c(O)c1 the results were KAT2A inh -7.1% and GALK inhibitor 10µM*.
For CCOc1ccc(/C=C2/C(=O)NC(=O)N(CCc3ccc(F)cc3)C2=O)cc1 the results were KAT2A inh -23.5%, Giardia killer -4.4, rTrxR1 inhibitor 28.2µM*, Pin1 inh 4.9%, TrxR1 substrate 0.9% and GALK inhibitor -4.3%.
Screening Cc1ccc(-c2nc3c(=O)n(C)c(=O)nc-3n(C)n2)cc1 returned Giardia killer -94.9*, rTrxR1 inhibitor 11.2µM*, Pin1 inh -0.2% and TrxR1 substrate 12.6µM*.
